Measured values from PubChem BioAssay AID720504 (National Center for Advancing Translational Sciences (NCATS), 2013).
The campaign covered roughly 360,000 compounds. About 10,000 (2.8%) were called active. Inconclusive results (about 4%) are left out. Shown is part of a subset that was picked to be rich in actives. Unmarked numbers belong to inactive results. The call rests on the fitted dose curve; in most records, active means well fitted inhibition curve with a large enough effect; inconclusive means small, poorly fitted or top-dose-only effect; inactive means flat fitted curve, though single readings scatter.

Biological target: Serine/threonine-protein kinase PLK1 (Homo sapiens) (UniProt P53350)
Assay: qHTS for Inhibitors of PLK1-PDB (polo-like kinase 1 - polo-box domain): Primary Screen; further: nearly all actives have a fitted effect of over 65% in size; on max response, negative = inhibition: series mostly up to about 57 µM
Conditions: Plk1 PBD binding of FITC phosphopeptide, fluorescence polarization
On the % scale 0 is the no-effect control and ±100 the full control effect; potency means the concentration at half of the fitted maximal effect.

Serine/threonine-protein kinase PLK1 (Homo sapiens), sequence (P53350 whole entry, looked up, the tested form may be a part): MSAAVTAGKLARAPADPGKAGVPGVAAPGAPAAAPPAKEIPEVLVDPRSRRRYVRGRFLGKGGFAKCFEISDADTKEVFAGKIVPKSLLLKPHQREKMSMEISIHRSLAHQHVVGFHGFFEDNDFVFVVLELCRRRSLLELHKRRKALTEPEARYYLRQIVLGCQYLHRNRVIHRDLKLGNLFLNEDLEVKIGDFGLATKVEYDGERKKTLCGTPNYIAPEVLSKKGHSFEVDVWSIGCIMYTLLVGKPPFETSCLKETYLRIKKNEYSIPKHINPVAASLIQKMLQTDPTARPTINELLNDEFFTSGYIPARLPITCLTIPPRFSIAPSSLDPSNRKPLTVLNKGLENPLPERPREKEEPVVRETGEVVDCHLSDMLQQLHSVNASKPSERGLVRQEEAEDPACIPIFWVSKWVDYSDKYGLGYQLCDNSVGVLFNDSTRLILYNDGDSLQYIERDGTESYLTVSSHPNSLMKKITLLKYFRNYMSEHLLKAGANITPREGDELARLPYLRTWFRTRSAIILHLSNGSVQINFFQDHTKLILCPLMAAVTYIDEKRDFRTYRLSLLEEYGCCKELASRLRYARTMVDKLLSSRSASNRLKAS

| Structure (SMILES) | max response, negative = inhibition | Potency |
| --- | --- | --- |
| O=C(Nc1ccc(Cl)cn1)c1ccccc1-c1ccccc1 | -6.02% |  |
| Cc1ccc(NC(=O)NC(=O)N(C2CCCCC2)S(=O)(=O)c2ccccc2)cc1 |  | 29.9 µM (active) |
| NC1=CC(=O)C(=O)c2cccnc21 | -7.35% |  |
| Cc1ccc(-c2c(N)nc3ncccn23)cc1 | 2.55% |  |
| CC(C)N(C(=O)COC(=O)c1ccccc1C(=O)N1CCN(c2ccc(F)cc2)CC1)C(C)C | -8.86% |  |
| COc1cc(/C=C2/C(=O)ON=C2C)ccc1OCc1cccc(F)c1 |  | 1.06 µM (active) |
| CN1C(=O)C(CC(=O)Nc2ccccc2)S/C1=N/c1nccs1 (centres undefined) |  | 26.7 µM (active) |
| COc1cc(C=NC2CCCCC2)ccc1O | 4.49% |  |
| C=CCOc1c(Br)cc(/C=N\n2nnnc2N)cc1OC | -13.9% |  |
| N#Cc1cc([N+](=O)[O-])ccc1Oc1cccc(/C=N/NC(=O)c2ccc(Cl)cc2)c1 | 0.641% |  |
| COc1ccc(NC(=O)Cn2ncn3c(cc4ccccc43)c2=O)c(OC)c1OC | -11.6% |  |
| Cc1cc(C)n2nc(C(=O)N3CCN(Cc4ccc5c(c4)OCO5)CC3)nc2n1 | -1.06% |  |
| COC(=O)C[C@H]1C=C[C@@H](NS(=O)(=O)c2ccc(C)cc2)[C@@H](CO)O1 | 2.12% |  |
| CCOC(=O)C1CCCN(C(=O)c2cccc3ccccc23)CC1 (centres undefined) | -9.5% |  |
| CCCNC(=O)c1ccc(Cl)c(Cl)c1 |  | 21.2 µM (active) |
| Cc1sc2ncn(CC(=O)NCCN(C)C)c(=O)c2c1S(=O)(=O)N1CCC(C)CC1 | -12.5% |  |
| CCCNC(=O)C1(C)CCN(C(=O)c2ccc(F)cc2Cl)C1 (centres undefined) | -7.53% |  |
| Cc1ccnc(NS(=O)(=O)c2ccc(NC(=O)c3oc4ccccc4c3C)cc2)n1 | -5.87% |  |
| Cc1cccc(S(=O)(=O)N(C)C[C@@H]2OCc3cnnn3CCCC(=O)N([C@H](C)CO)C[C@@H]2C)c1 | -8.68% |  |
| Cn1cc(C2OC(=O)c3ccccc32)c2ccccc21 (centres undefined) | -13.8% |  |
| O=S(=O)(Nc1ccc2nc(N3CCOCC3)sc2c1)c1ccccc1 | -10.1% |  |
| CCCCc1nc2ccc(F)cc2cc1C | -7.86% |  |
| CN(C)[C@@H]1C(=O)C(C(N)=O)=C(O)[C@@]2(O)C(=O)C3=C(O)c4c(O)ccc(Cl)c4[C@@H](O)[C@H]3C[C@@H]12 | -16.8% |  |
| COc1ccc(N2CCN(C(=O)c3cccs3)CC2)cc1 | 0.204% |  |
